# Assay results: PubChem BioAssay (Tox21)
# Several values for one entry are separate records, joined by “and”; a condition that tells them apart may be missing. Identical values can stand only once. Records with an inconclusive call do not appear. Where a call stands in place of a potency, no number is given. Activity calls are given as the source filed them. Unless noted, calls come from the whole dose curve; as a rule, active = well fitted curve in the direction sought with a large enough effect in the repeat runs; inconclusive = weak or mixed curves; inactive = no such curve, though single readings can be large; an effect the other way counts as inactive or inconclusive.
# Columns and labels:
# [1] = qHTS assay to identify small molecule agonists of the estrogen receptor alpha (ER-alpha) signaling pathway in the presence of an antagonist - cell viability counter screen (AID 1259386);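 note: series mostly up to about 92 µM; cells exposed to compounds for 22 h at 37 °C before the viability read; nearly all actives have a fitted effect of over 30% in size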
# How it was run: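 Viability counter screen using VM7Luc4E2 (full-length ER-alpha, four ERE-luciferase). The cells were treated with compounds alongside ICI-182,780 10.0nM for 22hr, and live-cell protease fluorescence was quantified with CellTiter-Fluor.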
# [2] = molecular target: Progesterone receptor (Homo sapiens) (UniProt P06401); experiment: qHTS assay to identify small molecule agonists of the progesterone receptor (PR) signaling pathway (AID 1346784; calls by dose curve; note: nearly all actives have a fitted effect of over 30% in size)
# Chain of Progesterone receptor (Homo sapiens) (P06401 whole entry, looked up): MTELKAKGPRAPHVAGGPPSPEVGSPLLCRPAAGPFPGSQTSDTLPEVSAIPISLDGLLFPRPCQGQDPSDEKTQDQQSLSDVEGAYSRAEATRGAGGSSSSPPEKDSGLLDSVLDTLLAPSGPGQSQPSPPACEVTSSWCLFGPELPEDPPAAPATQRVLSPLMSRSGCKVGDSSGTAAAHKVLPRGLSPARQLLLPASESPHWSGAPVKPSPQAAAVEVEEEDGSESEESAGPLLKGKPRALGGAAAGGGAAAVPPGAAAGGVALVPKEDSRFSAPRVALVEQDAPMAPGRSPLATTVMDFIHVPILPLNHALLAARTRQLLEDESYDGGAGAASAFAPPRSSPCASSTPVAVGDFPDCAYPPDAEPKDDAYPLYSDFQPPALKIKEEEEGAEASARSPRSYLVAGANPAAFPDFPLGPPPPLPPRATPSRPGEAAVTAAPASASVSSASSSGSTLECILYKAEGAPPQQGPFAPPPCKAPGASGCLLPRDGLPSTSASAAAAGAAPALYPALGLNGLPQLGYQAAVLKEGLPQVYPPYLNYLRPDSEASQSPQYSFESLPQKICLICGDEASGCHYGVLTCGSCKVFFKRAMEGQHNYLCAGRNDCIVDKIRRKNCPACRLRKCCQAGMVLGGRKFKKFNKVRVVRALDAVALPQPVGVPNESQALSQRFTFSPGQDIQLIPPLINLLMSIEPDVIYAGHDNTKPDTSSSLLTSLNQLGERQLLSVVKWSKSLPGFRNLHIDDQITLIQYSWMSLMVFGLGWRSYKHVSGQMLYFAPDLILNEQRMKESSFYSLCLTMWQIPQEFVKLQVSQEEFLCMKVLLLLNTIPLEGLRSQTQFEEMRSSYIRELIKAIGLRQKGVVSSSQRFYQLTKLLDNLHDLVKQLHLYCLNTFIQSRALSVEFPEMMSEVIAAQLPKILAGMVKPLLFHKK
# How it was run: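 Beta-lactamase reporter read-out: after 16 hr compound treatment at 37C and a further 2 hr at room temperature with LiveBLAzer B/G FRET substrate, fluorescence was measured in PR-UAS-bla HEK 293T cells grown in 2% charcoal-stripped serum.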
# [3] = molecular target: Progesterone receptor (Homo sapiens) (UniProt P06401); experiment: qHTS assay to identify small molecule antagonists of the progesterone receptor (PR) signaling pathway (AID 1346795; active = well fitted inhibition curve with a large enough effect in the signal ratio in the repeat runs, not every such curve was filed as active; the % refers to the signal ratio; note: potency is the fitted concentration of half-maximal effect)
# How it was run: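 Read-out is fluorescence from the LiveBLAzer B/G FRET substrate, cleaved by a UAS-controlled beta-lactamase in PR-UAS-bla HEK293T cells after 16 hr exposure to compound plus 1 nM promegestone (final), followed by 2 hr at room temperature.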
# [4] = qHTS assay to identify small molecule antagonists of the progesterone receptor (PR) signaling pathway - cell viability counter screen (AID 1346798);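 note: HEK293T PR-UAS-bla cells stimulated with the agonist R5020; series mostly up to about 92 µM; nearly all actives have a fitted effect of over 50% in size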
# How it was run: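 HEK293T PR-UAS-bla, 2% charcoal-stripped FBS; 4 hr pre-plate; cpd + R5020, 16 h 37C; LiveBLAzer read first; then CellTiter-Glo 30 min RT, luminescence.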
# [5] = qHTS assay to identify small molecule agonists of the progesterone receptor (PR) signaling pathway - cell viability counter screen (AID 1346799; calls by dose curve; note: nearly all actives have a fitted effect of over 45% in size)
# How it was run: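 Luminescence from CellTiter-Glo, added after the beta-lactamase FRET read in the same wells, gave cytotoxicity in PR-UAS-bla HEK293T cells treated with compounds for 16 hr at 37C.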
# [6] = qHTS assay to identify small molecule antagonists of the TGF-beta/Smad signaling pathway - cell viability counter screen (AID 1346824); note: nearly all actives have a fitted effect of over 50% in size
# How it was run: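 Cytotoxicity counter-screen run in the same wells as the beta-lactamase Smad reporter read: CellTiter-Glo luminescence after 30 min at room temperature. HEK 293T SBE-bla cells had 5 hr compound exposure at 37 C with TGF-beta1 (0.25 ng/mL stock).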
# [7] = qHTS assay to identify small molecule agonists of the TGF-beta/Smad signaling pathway - cell viability counter screen (AID 1346829); note: top concentration of the series differs between compounds; nearly all actives have a fitted effect of over 45% in size
# How it was run: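 After overnight seating at 37 C and 5% CO2, reporter cells got compounds for 5 hr and FRET substrate for 2 hr; cell viability then came from CellTiter-Glo luminescence.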
# [8] = qHTS assay to identify small molecule agonists of the TGF-beta/Smad signaling pathway (AID 1346859; active = well fitted activation curve with a large enough effect in the signal ratio in the repeat runs, not every such curve was filed as active; the % refers to the signal ratio; note: series mostly up to about 77 µM)
# How it was run: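 SBE-bla HEK 293T, 4,000 cells/well, plated o/n; cpd in DMSO, 5 hr, 37 C/5% CO2; B/G FRET substrate 2 hr RT; ex 405, em 460/530 nm.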
# [9] = molecular target: Thyrotropin-releasing hormone receptor (Homo sapiens) (UniProt P34981); experiment: qHTS assay to identify small molecule agonists of the thyrotropin-releasing hormone receptor (TRHR) signaling pathway (AID 1346891; calls by dose curve; note: series mostly up to about 58 µM)
# Chain of Thyrotropin-releasing hormone receptor (Homo sapiens) (P34981 whole entry, looked up): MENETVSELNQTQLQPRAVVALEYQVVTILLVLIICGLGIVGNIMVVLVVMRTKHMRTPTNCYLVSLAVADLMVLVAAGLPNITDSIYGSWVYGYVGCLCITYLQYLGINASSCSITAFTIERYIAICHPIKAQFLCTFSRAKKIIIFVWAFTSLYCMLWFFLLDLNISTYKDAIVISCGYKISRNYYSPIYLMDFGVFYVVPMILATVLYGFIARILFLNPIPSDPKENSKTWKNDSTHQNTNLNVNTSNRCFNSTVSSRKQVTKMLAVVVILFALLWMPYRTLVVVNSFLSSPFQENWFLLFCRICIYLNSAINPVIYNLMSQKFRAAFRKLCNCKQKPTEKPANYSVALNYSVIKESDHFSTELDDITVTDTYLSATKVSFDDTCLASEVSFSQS
# How it was run: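 Intracellular calcium rise, read as fluorescence every second for 3 min, served as the agonist signal in dye-loaded HEK293 cells expressing TRHR; each compound ran at 15 concentrations in triplicate.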
# [10] = Caspase-3/7 induction in HepG2 cells by small molecules, qHTS assay (AID 1346978); note: nearly all actives have a fitted effect of over 15% in size
# How it was run: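 Caspase-3/7 induction was measured by Caspase-Glo 3/7 luminescence (30 min, room temperature) after a 17 hr compound exposure of wild-type HepG2 cells seeded at 2,000 per well and pre-incubated 5 hr.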
# [11] = Caspase-3/7 induction in CHO-K1 cells by small molecules, qHTS cell viability counter screen (AID 1346979); note: nearly all actives have a fitted effect of over 35% in size; note: potency is the fitted concentration of half-maximal effect
# How it was run: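 Cells (CHO-K1, wild type) are plated at 1,500 per well and incubated 5hr. Test compounds in DMSO are then pinned in, followed by 16hr at 37C and 5% CO2. Viability is read by CellTiter-Fluor fluorescence after 1hr.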
# [12] = Caspase-3/7 induction in CHO-K1 cells by small molecules, qHTS assay (AID 1346980); note: nearly all actives have a fitted effect of over 15% in size
# How it was run: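 Luminescent Caspase-Glo 3/7 read (30min, room temperature) quantified apoptosis induction. Cells were wild-type CHO-K1, treated with compound for 17hr at 37 C and 5% CO2.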
# [13] = Caspase-3/7 induction in HepG2 cells by small molecules, qHTS cell viability counter screen (AID 1346981); note: series mostly up to about 92 µM; nearly all actives have a fitted effect of over 30% in size
# How it was run: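 Viability determined by CellTiter-Fluor fluorescence in HepG2 wells also used for the luminescent Caspase-Glo 3/7 read. Compounds were present for 16 hr at 37 C, 5% CO2 before reagent addition.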
# [14] = molecular target: Nuclear receptor subfamily 1 group I member 2 (Homo sapiens) (UniProt O75469); experiment: Human pregnane X receptor (PXR) small molecule agonists, qHTS assay (AID 1346982); note: nearly all actives have a fitted effect of over 35% in size; note: potency is the fitted concentration of half-maximal effect
# Chain of Nuclear receptor subfamily 1 group I member 2 (Homo sapiens) (O75469 whole entry, looked up): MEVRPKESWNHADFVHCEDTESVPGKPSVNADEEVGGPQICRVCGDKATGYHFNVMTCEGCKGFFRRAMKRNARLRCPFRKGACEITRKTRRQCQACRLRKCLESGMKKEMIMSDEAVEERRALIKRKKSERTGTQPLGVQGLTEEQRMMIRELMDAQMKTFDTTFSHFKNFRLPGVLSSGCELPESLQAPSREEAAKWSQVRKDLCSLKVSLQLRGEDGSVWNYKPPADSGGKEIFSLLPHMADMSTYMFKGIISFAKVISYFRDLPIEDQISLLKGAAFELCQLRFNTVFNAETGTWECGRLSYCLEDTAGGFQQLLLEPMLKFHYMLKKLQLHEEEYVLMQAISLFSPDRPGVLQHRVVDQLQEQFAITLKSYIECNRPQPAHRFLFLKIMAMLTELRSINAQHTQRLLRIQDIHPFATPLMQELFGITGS
# How it was run: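 Compound-induced hPXR transactivation of a CYP3A4 luciferase reporter was scored in HepG2 PXR-Luc cells over 24 hr at 37 C, 5% CO2, by luminescence.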
# [15] = molecular target: Nuclear receptor subfamily 1 group I member 2 (Homo sapiens) (UniProt O75469); experiment: CYP3A4 induction through human pregnane X receptor (PXR) by small molecules, qHTS assay (AID 1346984); note: nearly all actives have a fitted effect of over 40% in size
# How it was run: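 Readings come from a luciferase reporter: DPX-2 cells, which are HepG2 cotransfected with PXR and a CYP3A4-promoter construct, were exposed to test compounds for 24 h at 37C before One-Glo detection.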
# [16] = molecular target: Nuclear receptor subfamily 1 group I member 2 (Homo sapiens) (UniProt O75469); experiment: Human pregnane X receptor (PXR) activation by small molecules, qHTS assay (AID 1346985); note: nearly all actives have a fitted effect of over 40% in size
# How it was run: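 DPX-2 cells (HepG2 co-transfected with a PXR response element and a CYP3A4-promoter luciferase construct) were seeded at 2,000 per well, rested 5 hr at 37C, then exposed to DMSO-dissolved compounds for 24 hr. Activation was read as luciferase luminescence.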
# [17] = molecular target: Acetylcholinesterase (Homo sapiens) (UniProt P22303); experiment: Acetylcholinesterase (AChE) small molecule antagonists: colormetric cell-based qHTS assay (AID 1347395; calls by dose curve; note: nearly all actives have a fitted effect of over 30% in size; note: potency is the fitted concentration of half-maximal effect)
# Chain of Acetylcholinesterase (Homo sapiens) (P22303 whole entry, looked up): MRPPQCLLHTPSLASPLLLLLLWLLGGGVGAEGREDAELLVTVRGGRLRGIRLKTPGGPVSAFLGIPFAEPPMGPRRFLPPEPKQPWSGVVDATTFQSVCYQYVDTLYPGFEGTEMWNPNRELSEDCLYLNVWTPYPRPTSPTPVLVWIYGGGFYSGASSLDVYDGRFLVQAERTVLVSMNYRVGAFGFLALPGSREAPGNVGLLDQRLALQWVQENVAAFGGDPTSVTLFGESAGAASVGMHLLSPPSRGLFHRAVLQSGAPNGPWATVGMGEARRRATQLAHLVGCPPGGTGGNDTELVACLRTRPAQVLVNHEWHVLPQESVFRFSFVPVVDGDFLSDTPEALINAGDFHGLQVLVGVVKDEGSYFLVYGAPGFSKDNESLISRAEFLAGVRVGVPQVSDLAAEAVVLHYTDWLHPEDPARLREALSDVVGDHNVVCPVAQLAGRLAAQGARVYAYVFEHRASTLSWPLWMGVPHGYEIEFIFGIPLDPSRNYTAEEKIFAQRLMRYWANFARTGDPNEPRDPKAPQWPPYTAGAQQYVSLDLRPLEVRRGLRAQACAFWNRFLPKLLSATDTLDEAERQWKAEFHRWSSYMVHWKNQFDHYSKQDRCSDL
# How it was run: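 Colorimetric read-out: DTNB detects thiocholine released when cellular AChE in SH-SY5Y cells hydrolyses acetylthiocholine. Cells attached overnight, received compound for 30 min at 37 C, then substrate mix for 90 min at 37 C.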
# [18] = molecular target: Thyrotropin-releasing hormone receptor (Homo sapiens) (UniProt P34981); experiment: qHTS assay to identify small molecule antagonists of the thyrotropin-releasing hormone receptor (TRHR) signaling pathway (AID 1346877; active = well fitted inhibition curve with a large enough effect in the repeat runs, not every such curve was filed as active; note: series mostly up to about 51 µM)
# How it was run: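 Following an 18 h incubation at 37 °C and a 2 h calcium dye load, TRHR-HEK293 cells were exposed to compound (5 min, room temperature) and challenged with TRH, 1 nM final.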
# [19] = Human pregnane X receptor (PXR) small molecule agonists, qHTS cell viability counter screen (AID 1346977); note: nearly all actives have a fitted effect of over 50% in size
# How it was run: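 PXR-Luc HepG2, 2,000 cells/well, 5% charcoal-stripped FBS; 5hr settle; cpd 24hr, 37C/5% CO2; CellTiter-Fluor at 23hr, read 1hr later (fluorescence).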
# [20] = molecular target: Nuclear receptor subfamily 1 group I member 2 (Rattus norvegicus) (UniProt Q9R1A7); experiment: Rat pregnane X receptor (rPXR) activation by small molecules, qHTS assay (AID 1346983); details: rPXR luciferase reporter cells, One-Glo luminescence, 24 h; active compounds read high; note: nearly all actives have a fitted effect of over 20% in size
# Chain of Nuclear receptor subfamily 1 group I member 2 (Rattus norvegicus) (Q9R1A7 whole entry, looked up): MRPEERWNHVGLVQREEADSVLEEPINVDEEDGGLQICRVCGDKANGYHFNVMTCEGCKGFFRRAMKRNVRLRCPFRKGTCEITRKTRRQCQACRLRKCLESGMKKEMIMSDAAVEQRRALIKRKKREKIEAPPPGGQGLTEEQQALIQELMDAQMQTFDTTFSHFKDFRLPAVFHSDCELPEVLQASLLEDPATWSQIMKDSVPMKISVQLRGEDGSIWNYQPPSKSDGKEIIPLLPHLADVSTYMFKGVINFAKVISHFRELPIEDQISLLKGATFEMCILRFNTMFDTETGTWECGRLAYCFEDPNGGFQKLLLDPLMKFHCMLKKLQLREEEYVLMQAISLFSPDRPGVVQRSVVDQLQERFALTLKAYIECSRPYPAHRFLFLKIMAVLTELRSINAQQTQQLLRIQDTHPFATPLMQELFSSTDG
# How it was run: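 Luminescent readout (One-Glo luciferase, 30 min room temperature) followed 24 hr compound treatment at 37 C of rPXR cells plated 2,000 per well and preincubated 5hr; qHTS format with compounds delivered in DMSO.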
SMILES,Potency [1],Potency [2],Potency [3],Potency [4],Potency [5],Potency [6],Potency [7],outcome [8],outcome [9],Potency [10],Potency [11],Potency [12],Potency [13],Potency [14],outcome [15],Potency [16],Potency [17],Potency [18],Potency [19],max activation [20]
Cc1ccccc1,inactive,inactive,inactive,inactive,inactive,inactive,inactive,inactive,inactive,inactive,inactive,inactive,inactive,inactive,inactive,inactive,inactive,,,
C=C(C)C(=O)OCCCCOC(=O)C(=C)C,inactive,inactive,inactive,inactive,inactive,inactive,inactive,inactive,inactive,inactive,inactive,inactive,inactive,inactive,,,inactive,inactive,inactive,
CN(C)N,inactive,inactive,inactive,inactive,inactive,inactive,inactive,inactive,inactive,inactive,inactive,inactive,inactive,inactive,,,inactive,inactive,inactive,
CCCC[N+](CCCC)(CCCC)CCCC,inactive,inactive,inactive,inactive,inactive,inactive,inactive,inactive,inactive,inactive,inactive,inactive,inactive,inactive,,,44.7 µM (active),inactive,inactive,
CC(C)(C)c1ccc(CCOc2ncnc3ccccc23)cc1,inactive,inactive,inactive,inactive,inactive,inactive,inactive,inactive,inactive,inactive,inactive,inactive,inactive,inactive,,,inactive,inactive,inactive,
O=P(OCC(Br)CBr)(OCC(Br)CBr)OCC(Br)CBr (stereo not drawn),inactive,inactive,5.8 µM (active),inactive,inactive,inactive,inactive,inactive,inactive,inactive,69.5 µM (active),inactive,inactive,55.2 µM (active) and 51.7 µM (active),,,inactive,inactive,,
CCCC[P+](CC)(CCCC)CCCC (tested in a mixture with another compound),inactive,inactive,inactive,inactive,inactive,inactive,inactive,inactive,inactive,inactive,inactive,inactive,inactive,inactive,,,,inactive,inactive,
C=CCc1ccccc1O,inactive,inactive,inactive,inactive,inactive,inactive,inactive,inactive,inactive,inactive,inactive,inactive,,inactive,,,inactive,,,
CC(C)(C)OOC(C)(C)CCC(C)(C)OOC(C)(C)C,inactive,inactive,inactive,inactive,inactive,inactive,inactive,inactive,inactive,inactive,inactive,inactive,inactive,inactive,,,inactive,inactive,inactive,
C=CC(C)(CCC=C(C)C)OC(=O)c1ccccc1N (stereo not drawn),inactive,inactive,inactive,inactive,inactive,inactive,inactive,inactive,inactive,inactive,inactive,inactive,inactive,,,,,inactive,inactive,
CCOC(=O)C1OC1(C)c1ccccc1 (stereo not drawn),inactive,inactive,inactive,inactive,inactive,inactive,inactive,inactive,inactive,inactive,inactive,inactive,,inactive,,,inactive,,inactive,
Cc1ccc(N)c(C)c1,inactive,inactive,inactive,inactive,inactive,inactive,inactive,inactive,inactive,inactive,inactive,inactive,inactive,inactive,,,,,inactive,
FC(F)OC(F)(F)C(F)Cl (stereo not drawn),inactive,inactive,inactive,inactive,inactive,inactive,inactive,inactive,inactive,inactive,inactive,inactive,inactive,inactive,inactive,inactive,inactive,inactive,inactive,-2.15% (inactive)
CCC(C)(C)O,inactive,inactive,inactive,inactive,inactive,inactive,inactive,inactive,inactive,inactive,inactive,inactive,inactive,inactive,,,inactive,inactive,inactive,
CCOC(C(=O)OCCN(C)C)(c1ccccc1)c1ccccc1,inactive,inactive,inactive,inactive,inactive,inactive,inactive,inactive,inactive,inactive,inactive,inactive,inactive,13.3 µM (active),,,inactive,inactive,,
Cc1cnc(C2=NC(C)(C(C)C)C(=O)N2)c(C(=O)O)c1 (stereo not drawn),inactive,inactive,inactive,inactive,inactive,inactive,inactive,inactive,inactive,inactive,inactive,inactive,inactive,inactive,,,inactive,inactive,inactive,
